In all, about 5,500 compounds went through this assay and about 2,000 (36%) were called active. Another 18% or so got no clear call; they are omitted. Cut-off read from the data, not from the text of the source: active = normalized growth mostly below about 0.91 (no sharp cut-off); inconclusive = no clear call, values can overlap the other calls; inactive = mostly above about 0.92. The list shows a part of the results.
Assay: chemical genetic growth profiling, strain panel (AID 1159580);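 note: tested at 20 µM; growth read once vehicle control cultures reached saturation at 30 °C; 1 = growth at the plate median or of vehicle wells; lower values mean less growth of the strain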
Conditions: S. cerevisiae deletion strains, growth OD

Measured: normalized growth

COc1ccc(C2CNC(=O)C2)cc1OC1CCCC1 (stereo unspecified)
inactive: locus YAL013W, strain DEP1, active compounds read low 1.01 | locus YAL021C, strain ccr4, active compounds read low 1 | locus YAL026C, strain drs2, active compounds read low 1.02 | locus YAL030W, strain snc1, active compounds read low 1.02 | locus YAL040C, strain CLN3, active compounds read low 0.999 | locus YBL061C, strain skt5, active compounds read low 1.01 | locus YBR009C, strain hhf1, active compounds read low 1.02 | locus YBR023C, strain chs3, active compounds read low 1.01 | locus YBR171W, strain sec66, active compounds read low 1.02 | locus YBR231C, strain swc5, active compounds read low 1.02 | locus YBR279W, strain paf1, active compounds read low 1.01 | locus YCL011C, strain gbp2, active compounds read low 1.01 | locus YCL016C, strain dcc1, active compounds read low 1.01 | locus YCL061C, strain MRC1 (second series), active compounds read low 1 | locus YCL061C, strain MRC1, active compounds read low 1.01 | locus YCL069W, strain vba3, active compounds read low 1.01 | locus YCR088W, strain abp1, active compounds read low 1.01 | locus YDL005C, strain med2, active compounds read low 0.996 | locus YDL040C, strain nat1, active compounds read low 1.01 | locus YDR001C, strain nth1, active compounds read low 1.01 | locus YDR069C, strain doa4, active compounds read low 1.02 | locus YDR137W, strain rgp1, active compounds read low 1.02 | locus YDR159W, strain sac3, active compounds read low 1.03 | locus YDR195W, strain ref2 1.01 | locus YDR297W, strain sur2, active compounds read low 1.01 | locus YDR334W, strain swr1, active compounds read low 1.01 | locus YDR335W, strain msn5, active compounds read low 1.01 | locus YDR363W, strain ESC2, active compounds read low 1.01 | locus YDR392W, strain spt3, active compounds read low 1.04 | locus YEL003W, strain gim4, active compounds read low 1.01 | locus YEL037C, strain rad23, active compounds read low 0.965 | locus YEL061C, strain CIN8 (second series), active compounds read low 1.01 | locus YER002W, strain NOP16, active compounds read low 0.993 | locus YER015W, strain faa2, active compounds read low 1 | locus YER016W, strain bim1, active compounds read low 1.01 | locus YER111C, strain swi4, active compounds read low 1.02 | locus YER155C, strain BEM2 (second series), active compounds read low 1.04 | locus YFR010W, strain ubp6, active compounds read low 1 | locus YGL167C, strain pmr1, active compounds read low 1.01 | locus YGL173C, strain kem1, active compounds read low 1.01 | locus YGL227W, strain vid30, active compounds read low 1.01 | locus YGL240W, strain doc1, active compounds read low 1.02 | locus YGL253W, strain hxk2, active compounds read low 1.03 | locus YHR013C, strain ard1, active compounds read low 1.04 | locus YHR027C, strain rpn1, active compounds read low 1.01 | locus YHR142W, strain chs7, active compounds read low 0.98 | locus YJL092W, strain hpr5, active compounds read low 1 | locus YJL095W, strain BCK1 (second series), active compounds read low 1.01 | locus YJL115W, strain asf1, active compounds read low 1.01 | locus YJL129C, strain trk1, active compounds read low 1.02 | locus YJL154C, strain vps35, active compounds read low 1 | locus YJL164C, strain tpk1, active compounds read low 0.999 | locus YJL166W, strain qcr8, active compounds read low 1.02 | locus YJL187C, strain SWE1, active compounds read low 1.01 | locus YJR075W, strain HOC1, active compounds read low 1.01 | locus YKL160W, strain elf1, active compounds read low 0.998 | locus YKR026C, strain gcn3, active compounds read low 0.994 | locus YKR091W, strain srl3, active compounds read low 1.01 | locus YLL001W, strain dnm1, active compounds read low 1.01 | locus YLL026W, active compounds read low 1.02 | locus YLL041C, strain sdh2, active compounds read low 1.01 | locus YLR027C, strain aat2, active compounds read low 1.01 | locus YLR221C, strain rsa3, active compounds read low 1.01 | locus YLR258W, strain gsy2, active compounds read low 1.01 | locus YLR262C, strain YPT6 (second series), active compounds read low 1.02 | locus YLR320W, strain mms22, active compounds read low 1.02 | locus YLR342W, strain FKS1, active compounds read low 1 | locus YLR357W, strain rsc2, active compounds read low 1.01 | locus YLR370C, strain arc18, active compounds read low 1.02 | locus YLR384C, strain iki3, active compounds read low 0.999 | locus YML120C, strain ndi1, active compounds read low 1.01 | locus YMR058W, strain fet3, active compounds read low 1.02 | locus YMR125W, strain sto1, active compounds read low 1.02 | locus YMR129W, active compounds read low 1.02 | locus YMR205C, strain PFK2, active compounds read low 1.03 | locus YMR231W, strain pep5, active compounds read low 1 | locus YMR263W, strain SAP30, active compounds read low 1 | locus YMR307W, strain GAS1, active compounds read low 1.03 | locus YNL071W, strain lat1, active compounds read low 1.02 | locus YNL175C, strain NOP13, active compounds read low 1.01 | locus YNL197C, strain WHI3, active compounds read low 1.01 | locus YNL209W, strain ssb2, active compounds read low 1.01 | locus YNL224C, strain SQS1, active compounds read low 0.995 | locus YNL248C, strain rpa49, active compounds read low 0.974 | locus YNL322C, strain KRE1 (second series), active compounds read low 0.996 | locus YNR049C, strain mso1, active compounds read low 1 | locus YOR001W, strain rrp6, active compounds read low 1 | locus YOR070C, strain gyp1, active compounds read low 1 | locus YOR080W, strain dia2, active compounds read low 1.01 | locus YOR083W, strain WHI5 (second series), active compounds read low 1.01 | locus YOR083W, strain WHI5, active compounds read low 0.988 | locus YOR106W, strain vam3, active compounds read low 0.989 | locus YOR265W, strain rbl2, active compounds read low 1.01 | locus YOR270C, strain vph1, active compounds read low 1.03 | locus YOR290C, strain snf2, active compounds read low 0.996 | locus YPL051W, strain arl3, active compounds read low 1 | locus YPL055C, strain LGE1, active compounds read low 0.996 | locus YPL078C, strain atp4, active compounds read low 0.988 | locus YPL106C, strain sse1, active compounds read low 1.04 | locus YPL240C, strain hsp82, active compounds read low 1 | locus YPL241C, strain CIN2, active compounds read low 1
